# In the OligoGym collection:
# Molecular target: ADC
# Assay: pooled miR-30 sensor sort-seq; sequence = guide strand
# Settings: shRNA
# Also: reference of the scale not given here.
row,Sequence,sensor-assay potency score (higher = more potent)
1,TGACACTCCAAACTTTAGGCTC,-0.511
2,TTCTTCTGCAGGATGGGGGTAG,-0.285
3,TTTCAGTGACACTCCAAACTTT,-0.644
4,ATGTTGTCAAAGACCAGCCAGT,-1.56
5,TTCTGCAGCCATCAGCTGCCTT,-1.15
6,TTGTCAAACAGGACTGAGTTGA,-0.112
7,TACACGATGGTCTTGGAGGTGG,-0.24
8,TTGCATACTTGAACTACAGCGA,0.563
9,TTCAGTGACACTCCAAACTTTA,-0.979
10,TTTTCAAGCAGGTGTCTGCAGG,-0.788
11,TTGATCACGGAAGCAATCTCTT,-0.838
12,TGGTCTTGGAGGTGGAACCATT,-1.77

# Molecular target: ADD2
# Assay: as above
# Settings: shRNA
row,Sequence,sensor-assay potency score (higher = more potent)
1,TTGCTTGTTTCTGTCTTCTTAG,-0.81
2,TCTTATAGCTCTTCCATCCATC,-0.635
3,TTGATAGGCGTCATCATGGAGA,-0.575
4,TTGACCTCTGATTTAGTCTGAG,0.252
5,TTGGCTAGTCACTTTGAGCAGC,-0.569
6,TTCTAGTTTCTTCCTCTCCACC,-1.02
7,TTGTTCTCGAATCTTGTTCCTC,-0.198
